Source: PubChem BioAssay
A selection: hits, their analogues and other compounds. The true share with any hit is near 3.1%.
KKLEB tox: cytotoxicity in KKLEB CF airway cells, primary screen, cytotoxicity control for CF NF-kB inhibitor project, cell-based, uHTS, fluorescence assay plates | KKLEB CF airway cells viability, ATPlite luminescence, overnight; hits give low values; cells stimulated with P. aeruginosa culture filtrate | 360,000 tested, 0.36% active | AID 602141, 2011 | activity change (cytotoxicity), % at 5 µM;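 active = corrected activity change at or below -50% at 5 µM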
TRAIL sens C8: viability loss with TRAIL in NB7+C8 cells, primary screen, TRAIL sensitizer project, cell-based, ATPlite luminescence; AID 624354, 2012; 360,000 tested, 1% active; inhibition (viability loss, TRAIL sensitization), % at 10 µM;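 active = compounds causing at least 50% loss of cell viability in the single-dose screen, relative to plate controls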
PPC-1+TRAIL kill: compounds killing PPC-1 cancer cells with TRAIL present, primary screen, TRAIL potentiator project, ATPLite luminescence, uHTS; cell killing (% activity), % at 4 µM or 5 µM; 220,000 tested, 0.41% active; PPC-1 cells + TRAIL, ATPLite viability luminescence;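 active = cell killing above 50% in the first pass at 4 µM, then a duplicate retest at 5 µM averaging 50% or more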;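 also: plate controls were cells with TRAIL plus DMSO for no effect and medium-only wells lacking cells for full effect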
HIF-2a inh: HIF-2a reporter inhibitors, primary screen, luminescence, 786-0 RCC cells; 786-0 RCC cells HIF-2a reporter, luciferase luminescence, overnight; inhibition, % at 18.8 µM; 360,000 tested, 0.72% active; AID 624352, 2012;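 active = inhibition of the luminescence signal of 40% or more relative to plate controls, in a single-dose primary screen at 18.75 µM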
Peg3 promoter: Peg3 promoter-driven luciferase inhibitors, primary screen, cell-based, HeLa, luciferase luminescence | HeLa PEG-Prom luciferase reporter, overnight | inhibition, % at 20 µM | 360,000 tested, 1.7% active;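 active = inhibition of at least 50% at 20 µM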
CF NFkB block: inhibitors of PAF-induced NF-kB signaling, primary screen, cell-based, GFP fluorescence, uHTS; KKLEB NF-kB-GFP reporter, GFP fluorescence overnight; inhibition, % at 5 µM; 360,000 tested, 0.86% active; AID 588850, 2011;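 active = at least 50% inhibition at 5 µM, scaled per plate between neutral and stimulator controls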;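 also: PAF is a Pseudomonas aeruginosa culture filtrate used as stimulus; plate controls were PAF-stimulated DMSO wells for no effect and unstimulated DMSO wells for full effect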
Mdm2-MdmX confirm: retested Mdm2-MdmX interaction blockers, confirmation, cell-based, luminescence, single concentration, set 2; shares compounds with HIF-2a inh; SaOS-2 split-luciferase Mdm2/MdmX complementation; inhibition, % at 8 µM; 740 tested, 99% active;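 active = mean inhibition of the luminescence signal across two replicates at or above 26 percent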
Target sequence (O15151 whole entry, looked up): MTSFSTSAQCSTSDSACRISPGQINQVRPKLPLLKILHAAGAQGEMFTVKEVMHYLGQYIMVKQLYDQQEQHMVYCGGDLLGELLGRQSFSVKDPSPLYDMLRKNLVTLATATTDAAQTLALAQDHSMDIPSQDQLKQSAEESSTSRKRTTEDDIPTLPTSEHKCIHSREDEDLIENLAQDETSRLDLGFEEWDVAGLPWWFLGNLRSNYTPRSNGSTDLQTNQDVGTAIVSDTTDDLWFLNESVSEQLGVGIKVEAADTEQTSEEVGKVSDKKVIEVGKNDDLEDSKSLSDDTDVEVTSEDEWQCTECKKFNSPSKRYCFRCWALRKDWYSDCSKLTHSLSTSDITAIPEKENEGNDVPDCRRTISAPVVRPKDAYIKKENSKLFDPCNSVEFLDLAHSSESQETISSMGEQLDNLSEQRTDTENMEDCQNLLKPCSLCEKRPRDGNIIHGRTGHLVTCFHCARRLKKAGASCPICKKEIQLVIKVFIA
Target sequence (Q00987 whole entry, looked up): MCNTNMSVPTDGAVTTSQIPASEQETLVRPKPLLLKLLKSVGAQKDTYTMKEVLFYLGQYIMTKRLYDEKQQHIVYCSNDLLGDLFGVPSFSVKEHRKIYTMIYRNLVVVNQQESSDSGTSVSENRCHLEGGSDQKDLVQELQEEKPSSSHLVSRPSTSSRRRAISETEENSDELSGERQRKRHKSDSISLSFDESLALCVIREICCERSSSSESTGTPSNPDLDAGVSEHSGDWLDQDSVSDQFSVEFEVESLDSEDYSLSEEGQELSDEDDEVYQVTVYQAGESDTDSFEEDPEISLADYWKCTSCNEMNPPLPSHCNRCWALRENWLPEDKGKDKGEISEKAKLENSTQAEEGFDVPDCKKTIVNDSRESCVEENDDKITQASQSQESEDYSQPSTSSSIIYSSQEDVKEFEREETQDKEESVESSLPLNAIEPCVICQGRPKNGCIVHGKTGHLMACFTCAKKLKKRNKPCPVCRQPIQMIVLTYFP
HIF-2a inh conf: HIF-2a reporter inhibitor retest, confirmation, luminescence, 786-0 RCC cells. inhibition, % at 18.8 µM. AID 651580, 2012. shares compounds with HIF-2a inh. HIF-2a luciferase reporter luminescence, overnight. 1,800 tested, 56% active;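 active = mean inhibition across four replicates of at least 40 percent at the single tested concentration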
HIF-1a cs: HIF-1a luciferase reporter signal reduction – MiaPaCa-2 cells, single concentration, counter-screen for HIF-2a inhibitor project, confirmation; shares compounds with HIF-2a inh; MiaPaCa-2 HIF-1a luciferase reporter, desferoxamine, overnight; inhibition, % at 18.8 µM; 1,800 tested, 72% active; AID 651589, 2012;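 active = mean inhibition of the reporter signal across four replicates at the single tested dose of 50% or more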
Starred values were filed as active, the others as inactive; . = no result shown.

SMILES	KKLEB tox	TRAIL sens C8	PPC-1+TRAIL kill	HIF-2a inh	Peg3 promoter	CF NFkB block	HIF-2a inh conf	HIF-1a cs	others
CC(=O)c1ccc(OCc2nnn(CC(=O)O)c2-c2ccccc2)cc1	6	7	.	13	15	-10	.	.
C[C@@H]1CC=C[C@H]2[C@H]1C(=O)N(Cc1ccccc1)[C@H]2c1ccc2ccccc2c1	-17	22	14	44*	21	42	8	52*
CCOc1ncccc1C(=O)OC(C)C(=O)Nc1ccc(Cl)cn1 (configuration not stated)	-15	0	.	10	4	36	.	.
Cc1ccccc1NC1=C/C(=N\S(=O)(=O)c2cccs2)c2ccccc2C1=O	-93*	90*	26	93*	102*	94*	.	.	Mdm2-MdmX confirm=103*
N#Cc1ccsc1NC(=O)COC(=O)CCCSc1nc2ccccc2s1	0	-19	-8	64*	10	8	69*	53*
NC(Cc1ccc(F)cc1)c1csc(Nc2nccc(C(F)(F)F)n2)n1 (configuration not stated)	-2	38	.	8	44	-16	.	.
Cc1ccc2c(C(=O)CCl)c(C)[nH]c2c1	-32	17	25	0	50	78*	.	.	Mdm2-MdmX confirm=103*
COc1ccc(C(C(=O)NC2CCCCC2)N(C(=O)CCl)c2ccc(OC)cc2)cc1 (configuration not stated)	-81*	96*	35	30	101*	72*	.	.	Mdm2-MdmX confirm=95*
CC(C)Cc1nc2oc3c(NCCCN4CCOCC4)ncnc3c2c2c1CCC2	-15	17	18	-45	5	17	.	.
CCC(C)c1ccc(S(=O)(=O)N2CCN(CC(O)COCC3CCCO3)CC2)cc1 (configuration not stated)	-10	5	.	19	26	20	.	.
COC(=O)c1ccccc1NC(=O)N1c2ccccc2Sc2ccccc21	2	-5	-20	17	31	19	.	.
S=C(c1ccc(-c2ccccc2)cc1)N1CCOCC1	-11	4	.	86*	23	2	89*	54*
O=S1(=O)Nc2c(ccc3cccnc23)-c2ccccc21	12	32	32	18	111*	52*	.	.	Mdm2-MdmX confirm=103*
O=C1NC2c3c(I)sc(I)c3C(=O)C2O1 (configuration not stated)	9	20	.	53*	106*	-16	4	48
COc1cc(CCCN2CCNC[C@@H]2c2ccccc2)cc(OC)c1OC	-3	7	.	6	-17	-23	.	.
Cc1ccc(C)c(-c2nc3cc(N)ccc3o2)c1	13	2	-10	65*	-167	-30	70*	28
CCCNC(=O)Cn1c(=O)/c(=C/c2ccc(-c3ccc([N+](=O)[O-])cc3)o2)s/c1=C\C(=O)C(C)(C)C	-1	3	.	15	30	-319	.	.
NCCN1C(=O)S/C(=C\c2ccc3c(c2)OCO3)C1=O	11	-16	.	86*	-8	-14	95*	67*
CCOc1ccccc1-n1nnnc1SCC(=O)N(C)C1CCS(=O)(=O)C1 (configuration not stated)	-1	7	.	-5	-14	2	.	.
